Experimental data from PubChem BioAssay (Tox21).
Several values for one entry are separate records, joined by “and”; a condition that tells them apart may be missing. Identical values can stand only once. Inconclusive results are not listed. Where a call stands in place of a potency, no number is given. Where a structure was tested more than once in an assay, its records may differ in their call. Activity calls are given as the source filed them. Unless noted, calls follow the shape of the dose curve; as a rule, active = well fitted curve in the direction sought with a large enough effect in the repeat runs; inconclusive = weak or mixed curves; inactive = no such curve, though single readings can be large; an effect the other way counts as inactive or inconclusive.

Columns and labels:
[1] = A CellTox Green Cytotoxicity Assay to monitor cytotoxicity in HepG2 cells - 0 hour (AID 1224882); also: nearly all actives have a fitted effect of over 35% in size
Outline: (§1)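 HepG2 cells, 600/well, preincubated 5 h with CellTox Green dye, then exposed to Tox21 compounds in DMSO at 37 C for up to 40 h. Dead-cell DNA fluorescence read at the indicated time point.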

[2] = A CellTox Green Cytotoxicity Assay to monitor cytotoxicity in HepG2 cells - 32 hour (AID 1224883); also: nearly all actives have a fitted effect of over 50% in size
Outline: as §1

[3] = A CellTox Green Cytotoxicity Assay to monitor cytotoxicity in HEK293 cells - 8 hour (AID 1224884); also: nearly all actives have a fitted effect of over 35% in size
Outline: (§2)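 HEK293 cells, 600/well, were preincubated 5 hours and then exposed to compounds at 37 C for up to 40 hours. A cell-impermeant cyanine dye staining dead-cell DNA was read by fluorescence at 0, 8, 16, 24, 32 and 40 h time points.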

[4] = qHTS RealTime-Glo MT Cell Viability Assay in HepG2 cells - 16 hour (AID 1224885); also: nearly all actives have a fitted effect of over 50% in size
Outline: (§3)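 HepG2 cells (600/well) were dispensed with RealTime-Glo reagents, incubated 5 h at 37 °C, then treated with compounds in DMSO for up to 40 h. Nonlytic NanoLuc luminescence reflecting viable cells was read at each stated time point.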

[5] = qHTS RealTime-Glo MT Cell Viability Assay in HEK293 cells - 24 hour (AID 1224886); also: nearly all actives have a fitted effect of over 50% in size; also: potency is read from the fitted curve at half-maximal effect
Outline: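 HEK293 cells seeded with NanoLuc/prosubstrate reagent, rested 5 h at 37 C, then dosed and kept at 37 C up to 40 h. Nonlytic real-time luminescence from viable cells read at 0, 8, 16, 24, 32 and 40 h.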

[6] = qHTS RealTime-Glo MT Cell Viability Assay in HEK293 cells - 8 hour (AID 1224887); also: top concentration of the series differs between compounds; nearly all actives have a fitted effect of over 50% in size
Outline: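 600 cells/well were plated with the nonlytic NanoLuc/prosubstrate reagent, pre-incubated 5 h, then given 23 nL of compound in DMSO. Incubation at 37 C for 40 h, with luminescence from viable-cell-reduced substrate read repeatedly from 0 h.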

[7] = A CellTox Green Cytotoxicity Assay to monitor cytotoxicity in HEK293 cells - 16 hour (AID 1224888); also: nearly all actives have a fitted effect of over 35% in size
Outline: as §2

[8] = qHTS RealTime-Glo MT Cell Viability Assay in HepG2 cells - 0 hour (AID 1224889); also: nearly all actives have a fitted effect of over 50% in size; also: potency is read from the fitted curve at half-maximal effect
Outline: as §3

[9] = A CellTox Green Cytotoxicity Assay to monitor cytotoxicity in HepG2 cells - 8 hour (AID 1224890); also: nearly all actives have a fitted effect of over 45% in size
Outline: as §1

[10] = qHTS assay to identify small molecule antagonists of the estrogen receptor alpha (ER-alpha) signaling pathway using the BG1 cell line in the presence of 0.1 nM 17-beta-estradiol - cell viability counter screen (AID 1259241); also: nearly all actives have a fitted effect of over 40% in size
Outline: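 In this screen, hormone-deprived VM7Luc4E2 cells were seeded at 4,000 per well, dosed with compound and 0.1 nM estradiol final, and incubated 22 hr at 37C and 5% CO2; fluorogenic live-cell protease signal reported viability.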

[11] = qHTS assay to identify small molecule antagonists of the androgen receptor (AR) signaling pathway using the MDA cell line in the presence of 0.5 nM R1881 - cell viability counter screen (AID 1259242); also: nearly all actives have a fitted effect of over 45% in size
Outline: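 MDA-kb2 cells (MMTV-luciferase, AR/GR responsive) were treated with compounds plus 0.5 nM R1881 (final) for 16 hr at 37C, 0% CO2. Viability was then read in the same wells as live-cell protease fluorescence (CellTiter-Fluor, 30 min).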

[12] = target: Androgen receptor (Homo sapiens) (UniProt P10275); assay: qHTS assay to identify small molecule antagonists of the androgen receptor (AR) signaling pathway using the MDA cell line in the presence of 0.5 nM R1881 (AID 1259243); also: nearly all actives have a fitted effect of over 50% in size
Outline: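 MDA-kb2 cells (MMTV-luciferase, responsive to AR and GR) at 3,000/well, rested 5 h at 37C, 0% CO2, then given compounds plus 0.5 nM R1881 (final) for 16 hr. Luciferase read with ONE-Glo after 30 min at room temperature.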

[13] = qHTS assay to identify small molecule HDAC inhibitors (AID 1259364); also: top concentration of the series differs between compounds; nearly all actives have a fitted effect of over 45% in size
Outline: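 Wild-type HCT-116 cells, plated overnight at 37 C, exposed to compounds 2 hr at 37 C; luminogenic HDAC-Glo substrate then added 30 min at room temperature. Luminescence reports relative endogenous class I/II HDAC activity.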

[14] = qHTS assay to identify small molecule HDAC inhibitors - cell viability counter screen (AID 1259365)
Outline: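 Measured quantity is CellTiter-Glo luminescence from wild-type HCT-116 cells after compound incubation of 2hr at 37C, 5% CO2; reagent developed 30min at room temperature.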

[15] = qHTS assay to identify small molecule agonists of the sonic hedgehog signaling (Shh) pathway - cell viability counter screen (AID 1259366); also: nearly all actives have a fitted effect of over 50% in size; also: potency is read from the fitted curve at half-maximal effect
Outline: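 In quantitative high-throughput format, 3T3 Gli1-Luc cells were exposed to compounds for 24hr and multiplexed for viability using CellTiter-Fluor, incubated 1hr at 37C before the fluorescence read.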

[16] = qHTS assay to identify small molecule antagonists of the sonic hedgehog signaling (Shh) pathway - cell viability counter screen (AID 1259367); also: nearly all actives have a fitted effect of over 55% in size; also: potency is read from the fitted curve at half-maximal effect
Outline: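 Seed 3T3 Gli1-Luc cells at 2,000 per well; incubate 4 hr; add compound in DMSO, then conditioned medium; incubate at 37C with 5% CO2; add CellTiter-Fluor after 23 hr; read fluorescence 1 hr later.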

[17] = qHTS assay to identify small molecule agonists of the sonic hedgehog signaling (Shh) pathway (AID 1259368; calls by dose curve;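 also: NIH/3T3-derived 3T3Gli1-Luc cells carrying a stable Gli1-driven firefly luciferase reporter; series mostly up to about 92 µM; nearly all actives have a fitted effect of over 15% in size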)
Outline: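 NIH/3T3-derived 3T3Gli1-Luc cells with stably integrated Gli1-driven firefly luciferase, 2,000 cells/well, compounds added after 4 hr. Incubated 24 hr at 37C, 5% CO2; luminescence read after 30 min with luciferase reagent at room temperature.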

[18] = qHTS assay to identify small molecule antagonists of the sonic hedgehog signaling (Shh) pathway (AID 1259369; calls by dose curve; also: nearly all actives have a fitted effect of over 45% in size; also: potency is read from the fitted curve at half-maximal effect)
Outline: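 NIH/3T3-derived Gli1-Luc reporter cells plated 4 h, dosed with compound, then stimulated with conditioned medium for 24 h at 37 C. Firefly luciferase luminescence read after 30 min with detection reagent at room temperature.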

[19] = target: Estrogen receptor (Homo sapiens) (UniProt P03372); assay: qHTS assay to identify small molecule antagonists of the estrogen receptor alpha (ER-alpha) signaling pathway using the BG1 cell line in the presence of 0.1 nM 17-beta-estradiol (AID 1259244); also: nearly all actives have a fitted effect of over 50% in size
Outline: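 VM7Luc4E2 cells (endogenous full-length ER-alpha, 4×ERE-luciferase), kept 5 days in phenol red-free, charcoal-stripped FBS medium; 4,000 cells/well. Compounds added with 0.1 nM (final) 17beta-estradiol, 22 hr at 37C; luminescence read with ONE-Glo after 30 min.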

[20] = qHTS assay to identify small molecule phospholipidosis (PLD) inducers (AID 1259344; active = well fitted curve in the direction sought with a large enough effect; an effect the other way counts as inactive or inconclusive)
Outline: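 Quantitative HTS in HepG2: compound plus LipidTOX Red dye for 24 h, paraformaldehyde fixation with Hoechst 33342, widefield high-content imaging; amiodarone as positive and DMSO as negative control.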

Chain of Estrogen receptor (Homo sapiens) (P03372 whole entry, looked up): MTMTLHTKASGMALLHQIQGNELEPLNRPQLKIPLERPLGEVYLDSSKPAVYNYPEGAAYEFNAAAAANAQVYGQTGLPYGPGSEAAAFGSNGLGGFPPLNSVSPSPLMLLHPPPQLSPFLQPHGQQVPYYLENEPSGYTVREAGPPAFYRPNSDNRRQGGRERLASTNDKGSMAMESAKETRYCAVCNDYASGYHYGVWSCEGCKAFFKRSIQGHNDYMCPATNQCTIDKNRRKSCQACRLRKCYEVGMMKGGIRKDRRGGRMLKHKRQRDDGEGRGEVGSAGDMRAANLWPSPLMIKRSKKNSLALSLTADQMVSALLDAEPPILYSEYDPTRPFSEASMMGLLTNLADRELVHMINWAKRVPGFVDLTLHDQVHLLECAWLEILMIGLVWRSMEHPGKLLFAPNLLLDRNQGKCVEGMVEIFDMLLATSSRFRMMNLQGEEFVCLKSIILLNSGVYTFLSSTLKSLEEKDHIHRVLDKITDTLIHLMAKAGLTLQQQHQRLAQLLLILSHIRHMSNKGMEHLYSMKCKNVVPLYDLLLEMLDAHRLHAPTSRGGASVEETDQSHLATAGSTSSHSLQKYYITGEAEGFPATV
Chain of Androgen receptor (Homo sapiens) (P10275 whole entry, looked up): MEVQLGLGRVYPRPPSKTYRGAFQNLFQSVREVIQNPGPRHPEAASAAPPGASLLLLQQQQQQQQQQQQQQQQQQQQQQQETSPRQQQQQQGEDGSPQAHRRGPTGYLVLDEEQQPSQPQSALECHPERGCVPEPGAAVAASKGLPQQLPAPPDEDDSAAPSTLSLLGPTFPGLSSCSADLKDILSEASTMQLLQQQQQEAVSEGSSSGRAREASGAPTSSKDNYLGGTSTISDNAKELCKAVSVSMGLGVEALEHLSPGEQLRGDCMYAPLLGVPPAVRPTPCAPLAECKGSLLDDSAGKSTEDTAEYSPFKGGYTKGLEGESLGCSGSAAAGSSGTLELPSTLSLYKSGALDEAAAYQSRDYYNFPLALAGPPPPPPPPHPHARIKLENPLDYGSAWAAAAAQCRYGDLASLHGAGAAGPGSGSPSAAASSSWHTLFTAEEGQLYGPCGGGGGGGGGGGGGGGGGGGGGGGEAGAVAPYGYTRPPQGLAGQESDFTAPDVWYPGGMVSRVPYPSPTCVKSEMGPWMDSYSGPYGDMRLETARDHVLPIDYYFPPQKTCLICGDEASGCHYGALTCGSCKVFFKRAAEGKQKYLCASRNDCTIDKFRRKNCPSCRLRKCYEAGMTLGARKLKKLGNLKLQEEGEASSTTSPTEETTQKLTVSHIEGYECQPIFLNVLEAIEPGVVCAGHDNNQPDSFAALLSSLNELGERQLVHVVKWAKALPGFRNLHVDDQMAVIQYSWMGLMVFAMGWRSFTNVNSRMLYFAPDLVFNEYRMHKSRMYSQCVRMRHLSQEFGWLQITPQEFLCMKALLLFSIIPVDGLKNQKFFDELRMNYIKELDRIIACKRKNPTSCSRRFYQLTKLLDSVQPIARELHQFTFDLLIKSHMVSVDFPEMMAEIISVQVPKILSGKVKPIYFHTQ

| SMILES | outcome [1] | Potency [2] | outcome [3] | Potency [4] | Potency [5] | Potency [6] | Potency [7] | Potency [8] | outcome [9] | Potency [10] | Potency [11] | Potency [12] | Potency [13] | outcome [14] | Potency [15] | Potency [16] | outcome [17] | Potency [18] | Potency [19] | outcome [20] |
| --- | --- | --- | --- | --- | --- | --- | --- | --- | --- | --- | --- | --- | --- | --- | --- | --- | --- | --- | --- | --- |
| CC(C)CC(=O)CC(C)CC(C)C (stereo unspecified) | inactive | inactive | inactive | inactive | inactive and 19.5 µM (active) | inactive | inactive | inactive | inactive | inactive | inactive | inactive | inactive | inactive | inactive | inactive | inactive | inactive |  |  |
| C[Si]1(C)O[Si](C)(C)O[Si](C)(C)O[Si](C)(C)O1 | inactive | inactive | inactive | inactive | inactive | inactive | inactive | inactive | inactive | inactive | inactive |  | inactive | inactive | inactive | inactive | inactive | inactive | inactive |  |
| CC1(C)CC(N)CC(C)(CN)C1 (stereo unspecified) | inactive | inactive | inactive | inactive | inactive | inactive | inactive | inactive | inactive | inactive | inactive |  | inactive | inactive | inactive | inactive | inactive | inactive | inactive |  |
| CCCCCCC=O | inactive | inactive | inactive | inactive | inactive | inactive | inactive | inactive | inactive | inactive | inactive |  | inactive | inactive | inactive | inactive | inactive | inactive | inactive |  |
| CC(C)c1cccc(C(C)C)c1 | inactive | inactive | inactive | inactive | inactive | inactive | inactive | inactive | inactive | inactive | inactive |  | inactive | inactive | inactive | inactive | inactive | inactive | inactive |  |
| COc1ccc(C)cc1N | inactive | inactive | inactive | inactive | inactive | inactive | inactive | inactive | inactive | inactive | inactive | inactive | inactive | inactive | inactive | inactive | inactive | inactive | inactive |  |
| CC(C)OP(=O)(CP(=O)(OC(C)C)OC(C)C)OC(C)C | inactive | inactive | inactive | inactive | inactive | inactive | inactive | inactive | inactive | inactive | inactive |  | inactive | inactive | inactive | inactive | inactive | inactive and 1.19 µM (active) | inactive |  |
| CCCCOC(=O)c1ccc(N)cc1 | inactive | inactive | inactive | inactive | inactive | inactive | inactive | 24.2 µM (active) and inactive | inactive | inactive | inactive |  | inactive | inactive | inactive | inactive | inactive | inactive | inactive | inactive |
| NCCN1CCNCC1 | inactive | inactive | inactive | inactive | inactive | inactive | inactive | inactive | inactive | inactive | inactive |  | inactive | inactive | inactive | inactive | inactive | inactive | inactive |  |
| CC(C)OC(=O)COc1ccc(Cl)cc1Cl | inactive | inactive | inactive | inactive | inactive | inactive | inactive | inactive | inactive | inactive | inactive |  | inactive | inactive | inactive | inactive | inactive | inactive | inactive |  |
| C=CC(=O)OCCC(=O)O | inactive | inactive | inactive | inactive | inactive | inactive | inactive | inactive | inactive | inactive | inactive |  | inactive | inactive | inactive | inactive | inactive | inactive | inactive |  |
| CC(=O)OCc1ccco1 | inactive | inactive | inactive | inactive | inactive | inactive | inactive | inactive | inactive | inactive | inactive |  | inactive | inactive | inactive | 68.2 µM (active) and inactive | inactive | 1.53 µM (active) and inactive | inactive |  |
| Cc1ccc(S(=O)(=O)N=C=O)cc1 | inactive | inactive | inactive | inactive | inactive | inactive | inactive | inactive | inactive | inactive | inactive |  | inactive | inactive | 16.9 µM (active) and inactive | 23.9 µM (active) and inactive | inactive | 6 µM (active) and inactive | inactive |  |
| CCCCCCCCCCCC(=O)OC | inactive | inactive | inactive | inactive | inactive | inactive | inactive | inactive | inactive | inactive | inactive |  | inactive | inactive | inactive | inactive | inactive | inactive | inactive |  |
| CC(=O)OCCOC(C)=O | inactive | inactive | inactive | inactive | inactive | inactive | inactive | inactive | inactive | inactive | inactive |  | inactive | inactive | inactive | inactive | inactive | inactive | inactive |  |
| CCCCCCCCCCCCCCCCO | inactive | inactive | inactive | inactive | inactive | inactive | inactive | inactive | inactive | inactive | inactive |  | inactive | inactive | inactive | inactive | inactive | inactive | inactive | inactive |
